Test results published in paper PMC5540273 (PLoS ONE, 2017).

What was measured:
Settings in all cases: concentration: 1 μM, replicates: in singlicate; n = 1
MAP3K15 = system: MAP3K15
MAP3K1 = system: MAP3K1
MAP3K2 = system: MAP3K2
MAP3K3 = system: MAP3K3
MAP3K4 = system: MAP3K4
MAP4K2 = system: MAP4K2
MAP4K3 = system: MAP4K3
MAP4K4 = system: MAP4K4
MAP4K5 = system: MAP4K5
MAPKAPK2 = system: MAPKAPK2
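Note: KINOMEscan kinase panel screen.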

| Structure (SMILES) | %Inh (MAP3K15) [%] | %Inh (MAP3K1) [%] | %Inh (MAP3K2) [%] | %Inh (MAP3K3) [%] | %Inh (MAP3K4) [%] | %Inh (MAP4K2) [%] | %Inh (MAP4K3) [%] | %Inh (MAP4K4) [%] | %Inh (MAP4K5) [%] | %Inh (MAPKAPK2) [%] |
| --- | --- | --- | --- | --- | --- | --- | --- | --- | --- | --- |
| O=C(Nc1n[nH]c2nc(-c3cccc(O)c3)ccc12)C1CC1 [SB-711805] | 15 | 17 | 14 | 50 | 0 | 9 | 0 | 13 | 0 | 0 |
| COc1cccc(-c2nc(-c3ccccc3)[nH]c2-c2ccncc2)c1 [SB-610250] | 0 | 16 | 9 | 0 | 0 | 0 | 0 | 1 | 0 | 17 |
| Nc1ncc(-c2cn[nH]c2)c2scc(-c3ccc4c(c3)CCN4C(=O)Cc3ccccc3)c12 [GSK2593067] | 22 | 24 | 91 | 79 | 86 | 87 | 98.9 | 27 | 99.6 | 0 |
| Cc1ccc(Nc2ccnc(Nc3ccc(C)c(F)c3)n2)cc1O.Cl [GW582868] | 0 | 2 | 0 | 0 | 40 | 0 | 96.8 | 5 | 2 | 0 |
| Fc1cc(Cl)ccc1Nc1ccnc2cc(-c3ccc(CN4CCSCC4)o3)ccc12 [GW560106] | 0 | 6 | 0 | 0 | 0 | 0 | 8 | 40 | 50 | 5 |
| COc1ccc(C2=C(Nc3cccc(O)c3)C(=O)NC2=O)cc1 [SB-390766] | 0 | 24 | 0 | 0 | 0 | 0 | 0 | 0 | 0 | 0 |
| Cl.N#CCc1ccc(Nc2nccc(Nc3ccc(Oc4ccccc4)cc3)n2)cc1 [GW639905] | 21 | 11 | 0 | 0 | 10 | 0 | 0 | 99.1 | 100 | 0 |
| Cc1cccc(Nc2nc(N[C@H]3CCCC[C@H]3N)ncc2C(N)=O)c1.Cl [GSK986310] | 16 | 17 | 84 | 71 | 0 | 98.4 | 31 | 74 | 34 | 19 |
| COc1ccc(NC(=O)c2ccoc2)cc1-c1ccc(C(=O)NCC2CC2)cc1 [GW810437] | 4 | 13 | 9 | 0 | 6 | 10 | 0 | 0 | 7 | 0 |
| CN(c1ccc(NC(=O)N2CCN(CCCN3CCOCC3)CC2)cc1)c1ccnc(Nc2ccc(CS(C)(=O)=O)cc2)n1.Cl [GW830899] | 0 | 0 | 0 | 8 | 15 | 0 | 18 | 7 | 30 | 0 |
| N#Cc1cnc2cc(-c3cnc(CNCCN4CCOCC4)s3)ccc2c1Nc1ccc(Oc2ccccc2)cc1 [GW664114] | 0 | 19 | 65 | 86 | 99.2 | 71 | 98.9 | 98.1 | 99.6 | 14 |
| Cc1ccc(NC(=O)c2ccc(Cl)c(Cl)c2)cc1-c1ccc(C(=O)Nc2ccncc2)cc1 [GSK1398460] | 0 | 8 | 1 | 0 | 45 | 0 | 0 | 1 | 0 | 15 |
| CN1CCN(Cc2ccc(NC(=O)Nc3ccc(N(C)c4ccnc(Nc5ccc(CS(C)(=O)=O)cc5)n4)cc3)cc2)CC1.Cl [GW827654] | 100 | 37 | 59 | 61 | 96 | 67 | 95.5 | 95.8 | 82 | 0 |
| CN(C)CCNS(=O)(=O)c1ccc(-c2ccnc3[nH]ccc23)cc1 [GSK977620] | 14 | 11 | 49 | 19 | 0 | 11 | 31 | 20 | 8 | 0 |
| Nc1ncnc2scc(-c3ccc(NC(=O)Cc4cc(F)ccc4F)cc3)c12.O=C(O)C(F)(F)F [SB-731254-M] | 24 | 10 | 82 | 63 | 22 | 16 | 54 | 1 | 70 | 35 |
| CN(c1ccc2c(c1)nc(NCc1ccccc1)n2C)c1ccnc(Nc2ccc(CS(C)(=O)=O)cc2)n1.Cl [GW811603] | 13 | 0 | 0 | 56 | 0 | 0 | 33 | 2 | 0 | 0 |
| Cc1ccc(O)cc1Nc1ccnc2ccc(C(C)(C)C)cc12 [GW856805] | 26 | 27 | 32 | 31 | 23 | 43 | 0 | 0 | 4 | 0 |
